Experimental findings from PubChem BioAssay (NCATS) are described below.

Values joined by “and” are separate entries in the source; they are usually repeats but may differ in a detail not shown here. Identical values can stand only once. Inconclusive results are not listed. Active and inactive are the calls of the source. Unless noted, calls follow the shape of the dose curve; as a rule, active = well fitted cell-killing curve with a large enough effect; inconclusive = small, poorly fitted or top-dose-only effect; inactive = flat fitted curve, though single readings scatter.

A short description of assay [1]: Cell Viability - LYMP2-023 (AID 975).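 Also: cellular ATP measured by luciferase luminescence as viability proxy; cells exposed to compound for 24 hours at 37 °C; plate controls were DMSO only for no effect and 92 µM tetraoctylammonium bromide control for full effect; nearly all actives have a fitted effect of over 55% in size.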 Put shortly: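 Concentration-dependent drop in intracellular ATP measures acute cytotoxicity in a human lymphoblastoid line treated for 24 hours in complete culture medium. AC50 values are taken from Hill-equation fits of qHTS data.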
Assay [2] is described as follows: Cell Viability - LYMP2-025 (AID 976).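 Also: cells exposed to compound for 24 h at 37 °C; plate controls were DMSO only for no effect and tetraoctylammonium bromide control for full effect.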 Summed up: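 In qHTS format, LYMP2-025 lymphoblastoid cells in complete culture medium received compound for 24 hr; ATP-based CellTiter-Glo signal gave viability, with AC50 derived by Hill equation.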
Assay [3] can be described thus: Cell Viability - LYMP1-002 - Assay at 24 hr (AID 993). Also: % is scaled to controls: 0 for no effect and ±100 for the full control effect. Put shortly: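 qHTS, LYMP1-002 lymphoblastoid, 24 h cpd, 37 C, CellTiter-Glo ATP luminescence; AC50 via Hill eq.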
Assay [4] in a line: Cell Viability - LYMP1-002 - Assay at 40 hr (AID 994).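 Also: 0% = DMSO only and full inhibition = 92 µM tetraoctylammonium bromide; nearly all actives have a fitted effect of over 60% in size.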 Put shortly: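 Viability in the human lymphoblastoid line was measured as intracellular ATP via CellTiter-Glo after 40 hr compound exposure. Tetraoctylammonium bromide served as positive control.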
Assay [5] can be described thus: qHTS Assay for Lipid Storage Modulators (AID 1519; calls by dose curve; as to activity change, negative = inhibition: % is scaled to controls: 0 for no effect and ±100 for the full control effect). As to conditions: Drosophila S3 cells, BODIPY lipid droplet/cell ratio, laser cytometry, cells loaded with oleic acid. Summed up:
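Cells seeded at 5,000 per well were treated with compounds over a concentration series and loaded with oleic acid (400 uM, as added). Lipid droplet fluorescence (488 nm excitation, 500-530 nm channel) was read by laser-scanning cytometry and normalized to 20 uM Triacsin C.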

Assay [6] can be described thus: Cell Viability - LYMP2-017 (AID 972).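 Also: cells exposed to compound for 24 hours at 37 °C; % is scaled to controls: 0 for no effect and ±100 for the full control effect; nearly all actives have a fitted effect of over 55% in size.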 Summed up:
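Steps: plate 2500 lymphoblastoid cells per well; incubate 5 hr at 37 C; add compound across a concentration series and incubate 24 hr at 37 C; add CellTiter-Glo and read luminescence after 30 min at room temperature; fit Hill curves for AC50.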

Assay [7] is described as follows: Cell Viability - LYMP2-021 (AID 974).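 Also: compound exposure lasts 24 hours at 37 °C; % is scaled to controls: 0 for no effect and ±100 for the full control effect; nearly all actives have a fitted effect of over 55% in size.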 Put shortly: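 Concentration-response cytotoxicity in a human lymphoblastoid line: 24 hr treatment at 37 C in complete culture medium, tetraoctylammonium bromide as positive control, luminescent ATP quantitation as viability measure.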
A short description of assay [8]: Cell Viability - LYMP2-006 (AID 978).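 Also: cells exposed to compound for 24 hours; % is scaled to controls: 0 for no effect and ±100 for the full control effect; nearly all actives have a fitted effect of over 60% in size.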 Put shortly:
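qHTS, 1536-well; 2500 cells/well, 5 hr 37 C; cpd 24 hr 37 C; CellTiter-Glo 30 min RT; luminescence. Tetraoctylammonium bromide pos. ctrl. AC50 via Hill eqn.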

Assay [9] can be described thus: Cell Viability - LYMP2-008 (AID 980).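 Also: cells exposed to compound for 24 h at 37 °C; % is scaled to controls: 0 for no effect and ±100 for the full control effect; nearly all actives have a fitted effect of over 60% in size.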 Put shortly: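 Acute cytotoxicity is scored as concentration-dependent loss of cellular ATP in a human lymphoblastoid line after 24 hr treatment at 37 C. ATP is quantified by luciferase luminescence.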
Assay [10] can be described thus: Cell Viability - LYMP2-010 (AID 981).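 Also: cells exposed to compound for 24 hours at 37 °C; % is scaled to controls: 0 for no effect and ±100 for the full control effect; nearly all actives have a fitted effect of over 55% in size.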 Summed up: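 Acute toxicity is scored as a concentration-dependent loss of cellular ATP in human lymphoblastoid cells after 24 hr compound exposure in complete medium. Tetraoctylammonium bromide is the positive control.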
A short description of assay [11]: Cell Viability - LYMP2-012 (AID 982).
Assay [12] in a line: Cell Viability - LYMP2-014 (AID 983).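 Also: cells exposed to compound for 24 h at 37 °C; plate controls were DMSO only for no effect and 92 µM tetraoctylammonium bromide for full effect; nearly all actives have a fitted effect of over 50% in size.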 Put shortly: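 Decrease in intracellular ATP after 24 hr treatment at 37 C, measured by luciferase luminescence, indicated cytotoxicity. Concentration-response data were fitted with the standard Hill equation to give AC50.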
Assay [13] in a line: Cell Viability - LYMP2-016 (AID 984). Summed up: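 qHTS, 1536-well: 2500 LYMP2-016 cells/well, 5 hr 37 C, compound added, 24 hr 37 C, CellTiter-Glo 30 min RT, luminescence. Tetraoctylammonium bromide positive control. AC50 via Hill fit.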
Assay [14] is described as follows: Cell Viability - LYMP2-018 (AID 985).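 Also: compound exposure lasted 24 hr at 37 °C; plate controls were DMSO only for no effect and tetraoctylammonium bromide at 92 µM for full effect; nearly all actives have a fitted effect of over 50% in size.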 Put shortly: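 Acute cytotoxicity is scored as a concentration-dependent drop in intracellular ATP after 24 hr exposure of the lymphoblastoid line in complete culture medium, measured by luciferase luminescence. Potency is expressed as AC50 from Hill modelling.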
Assay [15] can be described thus: Cell Viability - LYMP2-020 (AID 986). Put shortly:
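Acute cytotoxicity in a human lymphoblastoid line is scored as a concentration-dependent fall in cellular ATP after 24 hr at 37 C in complete medium. The positive control is tetraoctylammonium bromide, and potency is given as Hill-fit AC50.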

Assay [16] is described as follows: Cell Viability - LYMP2-026 (AID 989).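 Also: cells exposed to compound for 24 h at 37 °C; % is scaled to controls: 0 for no effect and ±100 for the full control effect; nearly all actives have a fitted effect of over 50% in size.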 Put shortly:
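Concentration-dependent loss of intracellular ATP in human lymphoblastoid cells after 24 hr at 37 C, quantified by luciferase luminescence. AC50 derived from standard Hill equation.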

Setting [17] is: measured here: cell count channel max response.
Where [18] appears, read: measured here: lipid channel max response.

On to `COc1ccc2cc3[n+](cc2c1OC)CCc1cc2c(cc1-3)OCO2`, for which the Potency entry in assay [1], in assay [2], in [3] and in assay [4] was “inactive” throughout. Besides, the activity change, negative = inhibition in assay [5] (at 25.7 µM (top of the series)) is -1.57% (inactive). For the same compound, the max response in [5] (setting [17]) is -13.6%; in assay [5] (setting [18]), -12.8%.
As for `C[C@]12C=CC(=O)C=C1CC[C@@H]1[C@@H]2C(=O)C[C@@]2(C)[C@H]1CC[C@]2(O)C(=O)CO`, the Potency result in assay [6], in assay [7], in assay [1], in assay [2], in [8] and in assay [9] was “inactive” throughout. Also, the Potency entry in assay [10], in [11], in assay [12], in [13], in assay [14] and in assay [15] was “inactive” in each case. In addition, the Potency entry in assay [16], in assay [3] and in assay [4] was “inactive” throughout.
With `CC1=NN(c2ccccc2)C(=O)C1`, the Potency entry in [6], in assay [7], in assay [1], in assay [2], in [8] and in assay [9] was “inactive” in each case. In addition, the Potency entry in assay [10], in assay [11], in assay [12], in [13], in assay [14] and in assay [15] was “inactive” throughout. Moreover, the Potency entry in [16], in assay [3] and in assay [4] was “inactive” throughout. For the same compound, the activity change, negative = inhibition in assay [5] (at 57.5 µM (top of the series)) was 5.32% (inactive). Also, the max response in assay [5] (setting [17]) came to 16.1%; in assay [5] (setting [18]), 20.6%.
As for `COc1cc(NS(=O)(=O)c2ccc(N)cc2)nc(OC)n1`, the activity change, negative = inhibition is -1.42% (inactive) in assay [5] (at 25.7 µM (top of the series)) and 14.8% (inactive) in [5] (at 57.5 µM (top of the series)). Moreover, the max response is -11.2% and 9.08% in assay [5] (setting [17]); -12.8% and 25.1% in [5] (setting [18]).
Regarding `Cc1nnc(NS(=O)(=O)c2ccc(N)cc2)s1`, the Potency result in assay [6], in assay [7], in assay [1], in [2], in assay [8] and in assay [9] was “inactive” in each case. In addition, the Potency entry in assay [10], in assay [11], in [12], in assay [13], in [14] and in assay [15] was “inactive” throughout. Further, the Potency result in [16], in [3] and in [4] was “inactive” in each case. In addition, the figures for the activity change, negative = inhibition in assay [5] (at 25.7 µM (top of the series)) and in assay [5] (at 57.5 µM (top of the series)) were 0.279% (inactive) and 7.74% (inactive), respectively. Moreover, the max response in [5] (setting [17]) was -3.37% and -1.8%; in assay [5] (setting [18]) it was -7.15% and 7.76%.
Take `CCc1cc(C(N)=S)ccn1`: the Potency entry in [6], in assay [7], in assay [1], in assay [2], in [8] and in assay [9] was “inactive” throughout. In addition, the Potency entry in [10], in [11], in [12], in [13], in assay [14] and in assay [15] was “inactive” throughout. The Potency result in assay [16], in assay [3] and in assay [4] was “inactive” in each case. The activity change, negative = inhibition in assay [5] (at 25.7 µM (top of the series)) was -2.71% (inactive); in assay [5] (at 57.5 µM (top of the series)) it was 6.15% (inactive). Also, the max response in assay [5] (setting [17]) is -9.37% and 8.92%; in [5] (setting [18]), -12.5% and 21.6%.
